Screening data (PubChem BioAssay)
GPR151 activ = activators of human GPR151, primary screen, cell-based, PathHunter beta-arrestin, luminescence; 650,000 compounds, 1% hits; G-protein coupled receptor 151 (Homo sapiens), Q8TDV0; PathHunter beta-arrestin GPR151 cells; AID 1508602, 2020; activation, % at 11.2 µM; in the data active = activation above about 4.9%;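 note: 0% = median of compound wells and 100% = cells with positive control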
Target sequence (Q8TDV0 whole entry, looked up): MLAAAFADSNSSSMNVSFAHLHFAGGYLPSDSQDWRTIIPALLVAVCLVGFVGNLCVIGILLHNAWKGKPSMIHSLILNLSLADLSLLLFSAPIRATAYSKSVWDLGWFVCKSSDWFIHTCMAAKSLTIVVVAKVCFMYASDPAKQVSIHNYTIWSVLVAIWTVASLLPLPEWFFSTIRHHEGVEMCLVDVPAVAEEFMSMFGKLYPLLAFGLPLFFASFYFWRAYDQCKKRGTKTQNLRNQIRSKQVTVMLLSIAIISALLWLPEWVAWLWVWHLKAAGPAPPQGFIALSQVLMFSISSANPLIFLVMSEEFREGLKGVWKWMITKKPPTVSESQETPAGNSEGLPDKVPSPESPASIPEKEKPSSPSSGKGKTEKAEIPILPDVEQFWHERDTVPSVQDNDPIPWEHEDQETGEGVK
MITF inh = MITF inhibitors, primary screen, biochemical, AlphaScreen, human; AlphaScreen MITF homodimerization, bead proximity signal; inhibition, % at 2.6 µM; 650,000 compounds, 0.91% hits; AID 1259374, 2018; in the data active = inhibition above about 50%;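 note: 0% = vehicle wells with protein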
TEAD-YAP inh = TEAD-YAP interaction inhibition, primary screen, TEAD-YAP interaction inhibitor project, luminescence, HEK-TIYL cells. TEAD-Gal4/YAP UAS-luciferase luminescence. inhibition, % at 9.12 µM. 640,000 compounds, 1.4% hits. AID 1259422, 2018; in the data active = inhibition above about 32%;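 note: 0% = median of test compound wells and 100% = reference inhibitor wells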
FBW7 act = FBW7 E3 ligase activators, primary screen, biochemical, AlphaScreen, human; F-box/WD repeat-containing protein 7 (Homo sapiens), Q969H0; AlphaScreen FBW7–phospho-cyclin E peptide binding, activator screen; normalized activity (activation), % at 26.1 µM; 650,000 compounds, 0.13% hits; in the data active = normalized activity above about 1.9%;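 note: purified mutant Fbw7 with reduced substrate affinity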
GPR151 conf act = GPR151 activators, triplicate retest, confirmation, cell-based, PathHunter beta-arrestin, luminescence. shares compounds with GPR151 activ. GPR151 PathHunter beta-arrestin cells, 90 min; % of EA-reagent control over plate median. activation, % at 11.2 µM. 6,700 tested, under 10 active;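 active = mean percent activation across replicates above the confirmation screen cutoff of 4.91%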
GPR119 ag = GPR119 activators in beta-arrestin cells, counter-screen for GPR151 activator project, cell-based, PathHunter beta-arrestin, luminescence, triplicate; 90 min; 0 = compound-well median, 100 = enzyme-acceptor control; 6,700 compounds, 0.3% hits; activation, % at 11.2 µM; shares compounds with GPR151 activ;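 active = mean percent activation in the counterscreen above 29.09%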;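 note: counterscreen on off-target GPR119 to flag nonselective hits from the GPR151 activator screen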
The depositor's hits bear a star; · = no result shown. An excerpt weighted towards active compounds, which were near 3.5% of everything screened.

SMILES	GPR151 activ	MITF inh	TEAD-YAP inh	FBW7 act	GPR151 conf act	GPR119 ag
Cc1ccc(C2(C(=O)N3CCC4(CC3)NC(=O)c3ccccc3O4)CC2)cc1	5.6*	-11	3	0	0	0
O=C(c1cc(-c2cccc(Cl)c2)nc2ccccc12)N1CCOCC1	11*	-10	7	0	-1	-3
O=[N+]([O-])c1ccc(/C=N/Nc2nc3ccccc3o2)cc1	1	-12	-24	0	·	·
COC(=O)c1ccc(/C=C2\N=C(c3ccccc3C)OC2=O)cc1	0	-2	-5	0	·	·
Cc1cccc(/C(N)=N/OC(=O)c2ccc([N+](=O)[O-])cc2)c1	0	3	-13	0	·	·
CCOC(=O)N1CCC(Nc2c(NC(C)CC)c(=O)c2=O)CC1 (configuration not stated)	8.8*	-20	-3	0	0	10
CCOC(=O)c1sc2nc(SCC(=O)Nc3ccc(OCC)cc3)n(Cc3ccc(C)cc3)c(=O)c2c1C	-2	-2	0	0	·	·
Cc1ccc(N(CC(=O)Nc2cc(Cl)ccc2C)S(C)(=O)=O)c(C)c1	6.9*	-15	7	0	0	6
COc1ccc(C2C3=C(Nc4ncnn42)c2ccccc2OC3c2cccs2)cc1 (configuration not stated)	-1	-9	-5	0	·	·
CC(SCc1ccccc1)C(=O)NCc1cccnc1 (configuration not stated)	8.0*	5	-5	0	-1	-9
COc1cccc(CCC(=O)N2CCCC(N3CCC(CO)CC3)C2)c1 (configuration not stated)	8.1*	12	10	0	0	-10
CS(=O)(=O)N(CC(=O)N1CCN(c2ccc(F)cc2)CC1)c1ccc(Cl)cc1	5.6*	6	-2	0	0	-3
CCc1ccccc1Nc1nncc(=O)[nH]1	7.2*	-1	11	0	-2	-10
COc1cc(/C=C2/NC(=O)NC2=O)c(Br)cc1O	0	-2	10	0	·	·
C=CCOc1ccc(/C=C2\C(=O)NC(C)=C2C(=O)OC)cc1	5.2*	6	-3	0	1	19
CCC(C(=O)Nc1ccc(F)cc1F)n1c2ccccc2c2nc(=O)cc(C)n21 (configuration not stated)	-1	-10	-5	0	·	·
CCOC(=O)c1sc(=NC(=O)c2cccc3ccccc23)n(C)c1C	7.8*	3	5	0	0	6
CCOc1cc(/C=C2\N=C(c3cccc(C)c3)OC2=O)ccc1OC(C)=O	0	1	2	0	·	·
CN1CCC(N(C)Cc2cc([N+](=O)[O-])ccc2O)CC1	6.0*	10	2	0	0	1
c1cncc(-c2noc(C34CC5CC(CC(C5)C3)C4)n2)c1	6.9*	-10	-3	0	2	0
O=C(Cn1cnc2ccccc2c1=O)NCCC(=O)N1CCN(Cc2ccc3c(c2)OCO3)CC1	5.4*	-31	6	0	0	16
O=C(NNC(=O)C12CC3CC(C1)CC(c1ccccc1)(C3)C2)c1ccncc1	6.0*	-2	2	0	0	0
O=C(CCc1ccccc1)Oc1ccccc1F	-1	-16	3	0	·	·
COc1ccc(NC(=O)CC(C)S(=O)(=O)c2ccc3c(c2)SC(C)C(=O)N3)cc1 (configuration not stated)	-3	7	6	1	·	·
CCN1CCN(c2ccc(NC(=S)NC(=O)C(C)C)cc2)CC1	0	-10	-2	0	·	·
SMILES	GPR151 activ	MITF inh	TEAD-YAP inh	FBW7 act	GPR151 conf act	GPR119 ag
O=C(NCCN1CCOCC1)c1nn2c(c1Cl)NC(c1ccco1)CC2C(F)(F)F (configuration not stated)	5.7*	2	-1	0	0	1
Cc1nc2sc3c(c2c(=O)n1-n1cccc1)CCCC3	5.9*	7	-3	0	0	8
O=C(c1cccnc1)N(Cc1cc2ccccc2[nH]c1=O)CC1CCCO1 (configuration not stated)	1	-4	-1	0	·	·
COc1ccc(-n2nc3c(c2NC(=O)c2cccc(OC)c2)CSC3)cc1	6.1*	0	12	0	0	6
CSCCCNC(=O)CC1C(=O)NCCN1C1Cc2ccccc2C1 (configuration not stated)	4.9*	10	4	0	0	0
O=C(NC1CC1)c1ccnc(Nc2ccc(-n3ccnc3)cc2)c1	0	-5	1	0	·	·
CCCNc1ccnc2c(-c3ccc(N(C)C)cc3)cnn12	-1	13	8	-1	·	·
CN(Cc1ccccc1)C(=O)CN1N=C(c2ccccc2)CCC1=O	-1	11	-8	1	·	·
CCN1CCN(CC(O)COC(c2ccccc2)c2ccccc2)CC1 (configuration not stated)	2	-20	1	0	·	·
O=S(=O)(Cc1ccc2c(c1)OCO2)c1ccc2ccccc2c1	5.8*	12	-7	0	0	-12
COc1ccc(OC)c(S(=O)(=O)N2CCN(CC(=O)c3ccco3)CC2)c1	6.8*	3	3	0	0	-7
CC(C)OC(=O)CCC/C=C\C[C@@H]1[C@@H](/C=C/[C@@H](O)CCc2ccccc2)[C@H](O)C[C@@H]1O	5.4*	-6	·	·	0	-1
Cc1sc(NC(=O)CCOc2ccccc2)c(C#N)c1C	6.9*	-5	6	0	-1	4
Cn1cc(CN2CCCC(CNS(=O)(=O)c3cccc4cccnc34)C2)cn1 (configuration not stated)	8.1*	5	1	0	0	1
COc1ccc(CN2CCN(Cc3ccccc3[N+](=O)[O-])CC2)c(OC)c1OC	-1	23	4	0	·	·
CNC(=O)/C=C/c1cccc(C(F)(F)F)c1	6.1*	-9	7	0	0	3
COc1ccc(Nc2ccnc3c(-c4cccc(O)c4)cnn23)cn1	-2	13	25	0	·	·
O=C(CN1C(=O)c2ccccc2S1(=O)=O)NCc1ccco1	9.0*	-8	-8	0	0	16
CC(=O)OCC1=C(C(=O)O)N2C(=O)C(NC(=O)c3cccc(C#N)c3)C2SC1 (configuration not stated)	-1	23	12	0	·	·
COc1ccc(OC)c(N(CC(=O)Nc2ccccc2F)S(C)(=O)=O)c1	2	2	6	0	·	·
COc1ccc(N2C(=O)NC(=O)/C(=C/c3cccn3-c3cccc([N+](=O)[O-])c3)C2=O)cc1	4.9*	15	0	0	0	4
